Measured values from PubChem BioAssay (EPA / NIEHS).
Active and inactive are the calls of the source. How the source made its calls: active means hit-call score of the fitted dose curve at least 0.9, where 1 is the maximum; inactive means score below 0.9.

molecular target: Transcriptional activator Myb (Homo sapiens) (UniProt P10242); test: ATG_Myb_CIS: Attagene CIS-FACTORIAL HepG2 Assay for human Myeloblastosis (Myb) Proto-Oncogene Transcription Factor (AID 2282986); conditions: HepG2 Attagene CIS-FACTORIAL Myb reporter transcription; actives raise or lower the signal
Sequence (P10242 whole entry, looked up): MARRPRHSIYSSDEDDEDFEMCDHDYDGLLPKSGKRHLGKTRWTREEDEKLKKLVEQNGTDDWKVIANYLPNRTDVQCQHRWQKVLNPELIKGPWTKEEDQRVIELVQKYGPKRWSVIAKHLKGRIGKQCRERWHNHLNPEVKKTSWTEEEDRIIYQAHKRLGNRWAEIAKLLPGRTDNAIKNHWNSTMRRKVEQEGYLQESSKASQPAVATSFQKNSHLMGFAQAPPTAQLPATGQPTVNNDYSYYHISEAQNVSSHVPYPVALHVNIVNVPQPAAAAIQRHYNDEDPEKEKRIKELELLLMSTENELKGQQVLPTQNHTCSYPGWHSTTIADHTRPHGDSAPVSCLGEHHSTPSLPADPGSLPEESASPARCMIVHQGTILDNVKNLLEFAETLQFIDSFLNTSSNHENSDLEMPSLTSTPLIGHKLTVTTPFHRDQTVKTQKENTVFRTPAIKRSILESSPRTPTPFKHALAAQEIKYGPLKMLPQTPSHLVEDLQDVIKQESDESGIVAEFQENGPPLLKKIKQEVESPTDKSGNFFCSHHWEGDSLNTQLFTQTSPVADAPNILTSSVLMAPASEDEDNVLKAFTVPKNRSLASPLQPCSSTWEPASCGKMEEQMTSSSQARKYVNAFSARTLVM
Method: ATG_CIS is a cell-based, multiplexed-readout assay that uses HepG2, a human liver cell line, with measurements taken at 24 hours after chemical dosing in a 24-well plate.ATG_Myb_CIS is one of 52 assay component(s) measured or calculated from the ATG_CIS assay. It is designed to make measurements of mRNA induction, a form of inducible reporter, as detected with fluorescence intensity signals by Reverse transcription polymerase chain reaction (RT-PCR) and Capillary electrophoresis technology.Data from the assay component ATG_Myb_CIS was analyzed into 1 assay endpoint. This assay endpoint, ATG_Myb_CIS, was analyzed with bidirectional fitting relative to DMSO as the negative control and baseline of activity. Using a type of inducible reporter, measures of mRNA for gain or loss-of-signal activity can be used to understand the reporter gene at the transcription factor-level as they relate to the gene MYB. Furthermore, this assay endpoint can be referred to as a primary readout, because this assay has produced multiple assay endpoints where this one serves a reporter gene function. To generalize the intended target to other relatable targets, this assay endpoint is annotated to the dna binding intended target family, where the subfamily is MYB proteins.
Human liver HepG2 cells are transiently transfected with multiple reporter transcription units (MRTUs) in 6-well plates using FuGene 6 reagent (Roche; 3 ml FuGene/1 mg DNA). The MRTU constructs are regulated by a cis-regulating element (promoter). […] A major difference between the CIS and TRANS system is that in CIS activities of endogenous TFs are measured, whereas the TRANS assay evaluates changes in activities of exogenous, chimeric NR-Gal4 proteins. […] At the end of 24 hour incubation, total RNA was isolated using TriZol reagent (Invitrogen). The isolated RNA is then reverse-transcribed using oligo(dT) primer and Mo-MLV reverse transcriptase (Invitrogen) with DNAse I (Ambion) treatment for 30 min. The one-tenth of the produced cDNA was amplified by PCR using Taq DNA polymerase (Invitrogen) and two reporter sequence-specific primers. The PCR products were fluorescently labeled by primer extension with 6-arboxyfluorescein (6-FAM) 5'-labeled reporter sequence-specific primer (2 min at 95 C, 20 s at 68 C and 10 min at 72 C) and these products were digested with 5U of HpaI (New England Biolabs) for 2h at 37 C. The fragments were purified using Qiaquick PCR columns (Qiagen), analyzed on an ABI 3130xL genetic analyzer (Applied Biosystems) with peak positions identified by using a set of X-rhodamine (ROX)-labeled MapMarker1000 molecular weight standards (BioVentures). The raw capillary electrophoresis data was processed using Attagraph software (Attagene).

| Compound | outcome | AC50 |
| --- | --- | --- |
| CCCC(=O)OCC | inactive | – |
| Oc1ccc2c(c1)-c1ccccc1C2 | inactive | – |
| COCCOc1cc2cc(C(=O)NC3CCN(C(C)C)CC3)n(CC(=O)Nc3ccc(Cl)cn3)c2cn1 | inactive | – |
| C[C@](N)(Cc1ccc(O)c(O)c1)C(=O)O | inactive | – |
| CCOc1cccc(-n2cc(C(=O)N3CCN(c4cc(C(=O)O)c5ccccc5c4)CC3)nc2-c2ccc(C)cc2)c1 | – | 152 µM (active) |
| O=C(O)CCN(C1(C(=O)NO)CCCC1)S(=O)(=O)c1ccc(Oc2ccc(F)cc2)cc1 | inactive | – |
| Nc1ccc(Nc2ccccc2)cc1 | inactive | – |
| CC(C)(O)c1coc(S(=O)(=O)NC(=O)Nc2c3c(cc4c2CCC4)CCC3)c1 | inactive | – |
| CC[C@H]1CC[C@H](NCc2cc3c(cc2OC)[C@H]2C[C@H]2C(=O)N3C)[C@H](c2ccccc2)N1 | inactive | – |
| CCCCC(CC)COC(=O)c1ccc(C(=O)OCC(CC)CCCC)cc1 (stereo not given) | inactive | – |
| CC(=O)OC[C@H]1O[C@@](COC(C)=O)(O[C@H]2O[C@H](COC(C)=O)[C@@H](OC(C)=O)[C@H](OC(C)=O)[C@H]2OC(C)=O)[C@@H](OC(C)=O)[C@@H]1OC(C)=O | inactive | – |
| CC1(C)C(=O)N(Br)C(=O)N1Br | inactive | – |
| Nc1cccc(N)c1 | inactive | – |
| O=C(OC[C@H]1O[C@@H](OC(=O)c2cc(O)c(O)c(OC(=O)c3cc(O)c(O)c(O)c3)c2)[C@H](OC(=O)c2cc(O)c(O)c(OC(=O)c3cc(O)c(O)c(O)c3)c2)[C@@H](OC(=O)c2cc(O)c(O)c(OC(=O)c3cc(O)c(O)c(O)c3)c2)[C@@H]1OC(=O)c1cc(O)c(O)c(OC(=O)c2cc(O)c(O)c(O)c2)c1)c1cc(O)c(O)c(OC(=O)c2cc(O)c(O)c(O)c2)c1 | inactive | – |
| NC(=O)NO | inactive | – |
| CNCc1ccc(NC(=O)c2c[nH]c3c2C(=O)CCC3)cc1 | inactive | – |
| Cn1c(=O)c2c(ncn2C)n(C)c1=O | inactive | – |
| CCCCCCCCO | inactive | – |
| Cc1ccc(S(=O)(=O)O)cc1C | inactive | – |
| O=C(O)c1cccc(Oc2ccccc2)c1 | inactive | – |

| Compound | outcome | AC50 |
| --- | --- | --- |
| C=CC(=C)CCC=C(C)C | inactive | – |
| CC(C)CCCCCCOC(=O)c1ccc(C(=O)OCCCCCCC(C)C)c(C(=O)OCCCCCCC(C)C)c1 | inactive | – |
| CCCN(C1CCN(C(=O)C2CCNCC2)CC1)[C@@H]1CCc2ccc(OC)cc2C1 | inactive | – |
| Cc1ccc(N)cc1O | inactive | – |
| C=CCCCCCCCCC(=O)O | inactive | – |
| O=C(CCCCCCCCc1cccnc1)N1CCC(C=C(c2ccccc2)c2ccccc2)CC1 | – | 60.2 µM (active) |
| COC(=O)CC(=O)OC | inactive | – |
| COC(=O)c1ccccc1O | inactive | – |
| COc1ccc2sc(C(=O)Nc3nnn[nH]3)c(OC(C)C)c2c1 | inactive | – |
| COc1ccc(/C=C/S(=O)(=O)NC(=O)c2ccc(C)cc2Cl)cc1 | inactive | – |
| CC(C)CCO | inactive | – |
| CCCCCCc1ccc(O)cc1O | inactive | – |
| Cc1ccc(C)c(O)c1 | inactive | – |
| O=C(O)c1cc(N=Nc2ccc(S(=O)(=O)Nc3ccccn3)cc2)ccc1O | inactive | – |
| O=C1CCCCCN1 | inactive | – |
| CCCCCCCCCCCCCCCO | inactive | – |
| CC1=CC(=O)CC(C)(C)C1 | inactive | – |
| CC(C)c1cccc(C(C)C)c1N1C(=O)c2ccc(O)cc2C1=O | inactive | – |
| CN(C)c1ccc(N=NS(=O)(=O)O)cc1 | inactive | – |
| CCn1nc(Cc2ccccc2)cc1C1CCN(C[C@H]2C[C@H](N(C)[C@@H](C(=O)O)C(C)C)C[C@@H]2c2cccc(F)c2)CC1 | inactive | – |
